Laboratory results as given in the supplement of paper PMC11624193, “Coupling cellular drug-target engagement to downstream pharmacology with CeTEAM” (Nature Communications, 2024).
Counter-ions that a name gives are not always drawn. Unmarked numbers belong to inactive results.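 How the source made its calls: active = log2 fold change beyond 2 SD from the library mean after excluding viability outliers; inactive = within 2 SD.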

The compounds below were run against PARP1 L713F-nLuc biosensor (HCT116) (UniProt P09874) (assay: PARP1 L713F-nLuc/akaLuc ratio relative to DMSO control (biosensor stabilization) (fold change); higher = more PARP1 biosensor stabilization (target engagement / stabilizer), active = hit call of the paper). Details: stock concentration (mM; final µM = stock mM x 1): 10; 24 h.
Sequence of PARP1 L713F-nLuc biosensor (HCT116) (P09874 whole entry L713F, looked up): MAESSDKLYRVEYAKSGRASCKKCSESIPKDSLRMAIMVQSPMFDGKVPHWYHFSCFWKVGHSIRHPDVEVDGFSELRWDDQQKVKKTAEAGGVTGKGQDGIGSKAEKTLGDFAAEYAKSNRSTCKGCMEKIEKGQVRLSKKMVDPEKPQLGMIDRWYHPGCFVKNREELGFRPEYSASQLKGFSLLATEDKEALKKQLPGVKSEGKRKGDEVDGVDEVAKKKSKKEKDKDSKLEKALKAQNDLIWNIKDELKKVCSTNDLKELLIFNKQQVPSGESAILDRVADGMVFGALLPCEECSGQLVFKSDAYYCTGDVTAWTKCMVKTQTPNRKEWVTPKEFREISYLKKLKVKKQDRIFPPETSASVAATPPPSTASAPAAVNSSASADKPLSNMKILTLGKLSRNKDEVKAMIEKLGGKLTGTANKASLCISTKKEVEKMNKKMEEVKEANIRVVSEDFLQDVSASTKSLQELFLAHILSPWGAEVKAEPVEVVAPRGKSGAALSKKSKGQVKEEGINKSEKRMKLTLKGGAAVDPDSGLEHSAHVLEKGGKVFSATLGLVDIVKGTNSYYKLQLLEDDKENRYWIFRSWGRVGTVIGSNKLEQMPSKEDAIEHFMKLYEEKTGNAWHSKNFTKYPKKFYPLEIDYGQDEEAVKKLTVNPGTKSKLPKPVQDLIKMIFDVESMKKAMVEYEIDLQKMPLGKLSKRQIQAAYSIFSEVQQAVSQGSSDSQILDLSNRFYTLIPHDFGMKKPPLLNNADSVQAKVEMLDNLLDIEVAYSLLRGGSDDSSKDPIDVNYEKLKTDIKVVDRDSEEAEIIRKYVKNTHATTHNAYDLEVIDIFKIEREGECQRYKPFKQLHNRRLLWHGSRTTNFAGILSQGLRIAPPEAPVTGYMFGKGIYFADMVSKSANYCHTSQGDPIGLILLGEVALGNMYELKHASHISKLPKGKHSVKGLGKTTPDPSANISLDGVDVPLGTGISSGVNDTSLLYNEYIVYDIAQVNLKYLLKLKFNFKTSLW

Point of comparison: `O=C1NC(=O)/C(=C\c2cccc(C(F)(F)F)c2)S1`, “PARP1 L713F-nLuc/akaLuc ratio” value 0.962. Against it:
- CCS(=O)(=O)N1CCC([C@@H](C)n2c(C)c(C(=O)NCc3c(OC)cc(C)[nH]c3=O)c3ccccc32)CC1 — higher, 1.51
- Cc1ccc(=O)n(-c2ccccc2)c1 [Pirfenidone] — lower, 0.824
- O=c1c2c([nH]n1-c1nc3ccccc3s1)CCCC2 — lower, 0.788
- O=C(O)CNC(=O)c1nc(Cl)c2ccccc2c1O — lower, 0.618
- Cc1cc(Nc2cc(N3CCN(C)CC3)nc(Sc3ccc(NC(=O)C4CC4)cc3)n2)n[nH]1 [Tozasertib (VX-680, MK-0457)] — lower, 0.821
- O=C1NC(=O)[C@@H](c2cn3c4c(cccc24)CCC3)[C@@H]1c1c[nH]c2ccccc12 [Tivantinib (ARQ 197)] — lower, 0.773
- CCCc1cc(C)[nH]c(=O)c1CNC(=O)c1cc(-c2ccc(N3CCN(C(C)C)CC3)nc2)cc2c1cnn2C(C)C — lower, 0.862
- CN1CCCN(C(=O)c2cccc(-c3ccc(/C=C4/C(=O)Nc5ccc(Cl)cc54)o3)c2)CC1 [CX-6258 (hydrochloride)] — lower, 0.53
- Cc1cc(CN)cc(C)c1-c1ncn(C)c1-c1ccnc2cc(F)ccc12 [BI-9321 (trihydrochloride)] — lower, 0.66
- CC1(C)CCC(CN2CCN(c3ccc(C(=O)NS(=O)(=O)c4ccc(NCC5CCOCC5)c([N+](=O)[O-])c4)c(Oc4cnc5[nH]ccc5c4)c3)CC2)=C(c2ccc(Cl)cc2)C1 [Venetoclax (ABT-199, GDC-0199)] — lower, 0.901
- NC[C@@](O)(c1ccc(Cl)cc1)c1ccc(-c2cn[nH]c2)cc1 — lower, 0.809
- CCN1CCN(Cc2ccc(Nc3ncc(F)c(-c4cc(F)c5nc(C)n(C(C)C)c5c4)n3)nc2)CC1 [Abemaciclib] — lower, 0.621
- CC(C(=O)Nc1cccc(/N=C/c2c(O)ccc3ccccc23)c1)c1ccccc1 (stereo not drawn) [Salermide] — lower, 0.605
- Cn1ncc(Cl)c1-c1cc(C(=O)N[C@H](CN)Cc2cccc(F)c2)sc1Cl [Afuresertib] — higher, 1.63
- C[C@@H](NC(=O)c1ncnc(N)c1Cl)c1ncc(C(=O)Nc2cc(C(F)(F)F)c(Cl)cn2)s1 — lower, 0.886
- CN1CCN(c2ccc(Nc3ncc4cc(C#N)c(=O)n(C5CCCC5)c4n3)cc2)CC1 — lower, 0.701
- O=C(Nc1ccccc1-c1cn2c(CN3CCNCC3)csc2n1)c1cnc2ccccc2n1 — higher, 1
- Nc1nc(=O)n([C@H]2C[C@H](O)[C@@H](CO)O2)cc1F [5-Fluoro-2'-deoxycytidine] — lower, 0.559
- O=c1ncn2nc(Sc3ccc(F)cc3F)ccc2c1-c1c(Cl)cccc1Cl — lower, 0.808
- C[C@H](Nc1cc(-c2cnn(C)c2)cc(Nc2cnccn2)n1)c1ccc(F)cc1 [Ilginatinib] — lower, 0.485
- CC1(C)c2cccc(C(=O)NO)c2CN1c1cnc(C(F)(F)F)cn1 — lower, 0.913
- CNc1nc(NC2CCN(Cc3ccc4c(cc(C#N)n4CC45CC(NC=O)(C4)C5)c3C)CC2)c2cc(CC(F)(F)F)sc2n1 — higher, 1.38
- CC1Oc2cc(cnc2N)-c2c(nn(C)c2C#N)CN(C)C(=O)c2ccc(F)cc21 (stereo not drawn) — higher, 1.13
- CCCCCOC(=O)Nc1nc(=O)n([C@@H]2O[C@H](C)[C@@H](O)[C@H]2O)cc1F [Capecitabine] — lower, 0.759
- Cn1c(=O)c2c(ncn2CC(=O)O)n(C)c1=O [Acefylline] — lower, 0.921
- COc1c(O)cc2oc(-c3ccc(O)cc3)cc(=O)c2c1O [Hispidulin] — lower, 0.723
- CCOC(=O)c1c[nH]c2c(ccc3cccnc32)c1=O [1,4-DPCA ethyl ester] — higher, 1.19
- COCCOc1cnc2ccn([C@H](C)c3nnc4c(F)cc(-c5cnn(C)c5)cn34)c(=O)c2c1 — lower, 0.857
- C=CC(=O)Nc1cccc(CNc2nc(Nc3ccc(N4CCN(C)CC4)cc3OC)ncc2Cl)c1 — higher, 1.54
- COc1ccc(NC(=O)c2ccc(NC3=C(C)C(=O)CC3)c(Cl)c2)cc1 — lower, 0.879
- c1cc(SSc2ccns2)sn1 — higher, 1.1
- NC(=O)c1ccc(Oc2ccc(C(N)=O)cc2)cc1 — higher, 1.27
- O=C(NCCCNC(=O)Nc1cccc(C2=NCCN2)c1)Nc1cccc(C2=NCCN2)c1 [p32 Inhibitor M36] — higher, 1.09
- O=C(O)CC[C@H](O)C(=O)O [L-2-Hydroxyglutaric acid (disodium)] — higher, 1.2
- N#Cc1ccc2ncnc(NCCc3ccccc3)c2c1 [Senexin A] — higher, 1.24
- O=C(Nc1cc(Cl)cc2c1[nH]c1cnccc12)c1cccnc1 — lower, 0.723
- Cc1cnc(Nc2ccc(OCCN3CCCC3)cc2)nc1Nc1cccc(S(=O)(=O)NC(C)(C)C)c1 [Fedratinib] — lower, 0.694
